Screening data: PubChem BioAssay, National Center for Advancing Translational Sciences (NCATS)
HepG2 viability = counter-screen for TGF-b inhibitors: cytotoxicity in HepG2 cells; AID 588856; 410,000 compounds, 0.76% hits; Potency, µM (doses to about 46.1 µM), actives largely listed as cytotoxic; HepG2 CAGA-GFP viability, ATP luminescence, 18 h
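CellTiter-Glo luminescence gave cytotoxicity after 18 hours at 37 degrees C. The cells were HepG2 CAGA-GFP in 1% FBS DMEM, stimulated with 500 pg/mL TGF-beta after compound addition. %Activity was normalised to no-cell wells (complete cell-killing) and DMSO (no toxicity), and curves were fitted and classified.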
TGFb inhibitor = inhibitors of TGF-b signaling; HepG2 CAGA-GFP TGF-b/SMAD3 reporter, GFP fluorescence, 18 h; TGF-beta stimulated, 500 pg/mL final; Potency, µM (doses to about 46.1 µM), usual class: inhibitors; 410,000 compounds, 1.2% hits; AID 588855; also: nearly all actives have a fitted effect of over 65% in size
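TGF-beta reporter screen: HEPG2 CAGA-GFP, 1% FBS, 500 pg/mL TGF-beta final, 18 h; per-cell GFP summed per well; curves fitted and categorized by class.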
GLP1R inv ag = GLP-1 receptor (human) inverse agonism; HEK293 GLP-1R CRE-luciferase, luminescence, 24 h; GLP-1R form is constitutively active; P43220; AID 624417; 410,000 compounds, 1.6% hits; Potency, µM (doses to about 38.3 µM), hits mostly inhibitors; also: nearly all actives have a fitted effect of over 55% in size
Target sequence (P43220 whole entry, looked up): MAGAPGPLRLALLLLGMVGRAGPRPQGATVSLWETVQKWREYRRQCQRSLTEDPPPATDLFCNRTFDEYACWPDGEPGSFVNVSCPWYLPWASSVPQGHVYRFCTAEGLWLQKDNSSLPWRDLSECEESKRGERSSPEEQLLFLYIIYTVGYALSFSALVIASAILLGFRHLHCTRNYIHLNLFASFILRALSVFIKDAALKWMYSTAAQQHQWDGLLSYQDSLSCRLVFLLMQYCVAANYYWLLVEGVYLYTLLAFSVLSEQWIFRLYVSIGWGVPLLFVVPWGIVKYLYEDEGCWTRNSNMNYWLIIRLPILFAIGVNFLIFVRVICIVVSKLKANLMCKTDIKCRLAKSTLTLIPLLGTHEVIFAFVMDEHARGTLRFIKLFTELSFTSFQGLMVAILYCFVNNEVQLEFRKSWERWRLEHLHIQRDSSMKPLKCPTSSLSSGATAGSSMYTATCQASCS
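Inverse agonists were sought by their lowering of basal cAMP reporter luciferase output in HEK293 cells stably carrying constitutively active human GLP-1R, after 24 h compound treatment.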
GLP-1R agonist = agonists of human GLP-1 receptor. P43220. HEK293 GLP-1R CRE-luciferase, luminescence, 4-6 h; cells express a hypersensitive GLP-1R form. Potency, µM (highest dose often 45.6 µM), hits mostly activators. 380,000 compounds, 0.007% hits. AID 624172
ATXN2 expr inh = reduces ATXN2 reporter expression in HEK-293 cells; HEK-293 ATXN2-luciferase reporter, luminescence, 24 h; Potency, µM (highest dose often 57 µM), usual class: inhibitors; 360,000 compounds, 0.72% hits; AID 1745845; also: nearly all actives have a fitted effect of over 55% in size
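qHTS (up to 57 uM final) was run with 24 h compound exposure of reporter cells at 37 °C. Each well was multiplexed: SteadyGlo luminescence measured ATXN2-luciferase expression after a fluorogenic Gly-Phe-AFC viability readout (25 uM final).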
ATXN viability = cell viability loss in ATXN counter-screen; 400,000 compounds, 0.49% hits; Potency, µM (series often up to 56.7 µM), hits mostly cytotoxic; AID 651635; S2 cells (HEK-293 line with an ATXN2-luciferase reporter) viability, CellTiter-Fluor protease fluorescence, 24 h; also: nearly all actives have a fitted effect of over 40% in size
Each line names hits and unclear results; the compound was inactive in the other large screens. Hits are enriched below; roughly 3.7% of the tested compounds scored in any of these assays. Calls follow the shape of the dose curve; as a rule, active = well fitted curve in the direction sought with a large enough effect; inconclusive = small, poorly fitted or top-dose-only effect, or another doubt; inactive = no such curve, though single readings can be large; an effect the other way counts as inactive or inconclusive.

Oc1ccc(-c2cn3ccccc3n2)cc1O	none (no result: ATXN2 expr inh)
C[C@@H](O)[C@H]1C(=O)N2C(C(=O)O)=C([C@H]3CCCO3)S[C@H]12	none (no result: HepG2 viability, TGFb inhibitor, GLP1R inv ag, GLP-1R agonist)
C=CC[n+]1cccc2cccc(O)c21	none (no result: GLP1R inv ag, GLP-1R agonist, ATXN2 expr inh, ATXN viability)
Cc1ccc(NC(=O)Nc2nnc(SCC(=O)N3CCC(C)CC3)s2)cc1	TGFb inhibitor inconclusive, GLP1R inv ag inconclusive (no result: GLP-1R agonist, ATXN2 expr inh, ATXN viability)
NNc1ncnc2c1cnn2-c1ccccc1	TGFb inhibitor inconclusive, GLP1R inv ag 10µM
Cn1c(=O)n(C/C=C/c2ccccc2)c(=O)c2c1nc1n2CCN1c1ccc(F)cc1	none (no result: GLP-1R agonist, ATXN2 expr inh, ATXN viability)
COc1ccc(N2CCN(C(=O)CSc3nnc(-c4cccnc4)n3-c3ccccc3)CC2)cc1	GLP1R inv ag 11µM
Cc1ccc(-n2c(SCc3ccccc3F)nc3[nH]ncc3c2=O)cc1Cl	TGFb inhibitor inconclusive, GLP1R inv ag inconclusive, ATXN2 expr inh inconclusive, ATXN viability 35.5µM
Cn1c(=O)[nH]c(=O)c2[nH]c(CN3CCN(Cc4ccccc4)CC3)nc21	none
O=C(NCCc1ccc(Cl)cc1)Nc1ccc(F)cc1	GLP1R inv ag inconclusive
COc1cc(-n2nc(C)c3c2OC(N)=C(C#N)C3c2ccccc2)c(Cl)c(Br)c1O (stereo not drawn)	TGFb inhibitor inconclusive, GLP1R inv ag inconclusive, ATXN viability 14.1µM
Cc1ccc(S(=O)(=O)N2CC3(O)CN(C(=O)OC(C)C)N(C(=O)OC(C)C)CC3(OC(=O)NCc3ccccc3F)C2)cc1 (stereo not drawn)	TGFb inhibitor inconclusive, GLP1R inv ag inconclusive, ATXN viability 22.4µM
O=C(c1cccs1)c1no[n+]([O-])c1C(=O)c1cccs1	TGFb inhibitor 25µM, GLP1R inv ag inconclusive, ATXN2 expr inh inconclusive, ATXN viability 28µM
C#CCN(C[C@@H]1[C@@H](OC(=O)NCCCCCC)[C@@H](OC(=O)NCCCCCC)Cn2c(=O)ccc(=O)n21)S(=O)(=O)c1ccc(C)cc1	HepG2 viability 6.3µM, TGFb inhibitor 6.3µM, GLP1R inv ag inconclusive, ATXN2 expr inh 3.5µM, ATXN viability 4µM
O=C(NCCc1ccc(Cl)cc1)c1ccc(Cn2c(=O)c3cccn3c3cccnc32)cc1	TGFb inhibitor 11µM (no result: GLP-1R agonist, ATXN2 expr inh, ATXN viability)
CCc1ccccc1NC(=O)CSc1nncn2c1cc1oc(C)cc12	TGFb inhibitor inconclusive (no result: GLP-1R agonist, ATXN2 expr inh, ATXN viability)
CCCCN(CCCC)C(C(N)=O)c1ccc(OC)cc1 (stereo not drawn)	none (no result: HepG2 viability, TGFb inhibitor, GLP1R inv ag, GLP-1R agonist)
C[C@H](CO)N1C[C@H](C)[C@@H](CN(C)Cc2ccncc2)Oc2ncc(Br)cc2C1=O	ATXN viability inconclusive
N#C/C(=C(/O)COC(=O)CSc1ccc(Cl)cc1)c1nc2ccccc2[nH]1	GLP1R inv ag inconclusive, ATXN2 expr inh 28µM, ATXN viability 14µM
Cc1ccc2nc3c(c(Nc4ccc(C)c(C)c4)c2c1)CCC3	TGFb inhibitor inconclusive, GLP1R inv ag inconclusive, ATXN2 expr inh inconclusive, ATXN viability 17.8µM (no result: GLP-1R agonist)
COc1ccc(CNCCC(c2ccc(OC(C)C)cc2)c2ccccc2OC)cc1 (stereo not drawn)	TGFb inhibitor inconclusive, GLP1R inv ag 5.62µM, ATXN2 expr inh 25.1µM, ATXN viability inconclusive
COc1ccc(Nc2nc(N3CCCCC3)c3ccccc3n2)cc1	TGFb inhibitor inconclusive, GLP1R inv ag 5.6µM, ATXN2 expr inh inconclusive, ATXN viability inconclusive
Cc1ccc(S(=O)(=O)N2CC3(O)CN(C(=O)OC(C)C)N(C(=O)OC(C)C)CC3(OC(=O)NCC3CCCCC3)C2)cc1 (stereo not drawn)	TGFb inhibitor inconclusive, GLP1R inv ag inconclusive, ATXN2 expr inh inconclusive, ATXN viability 14.1µM
CCCNC(=O)c1ccc2c(=O)c(O)c(-c3cccc(Br)c3)[nH]c2c1	TGFb inhibitor inconclusive, GLP1R inv ag inconclusive, ATXN2 expr inh 22.4µM
COc1ccc(CNCCC(c2ccc(OC(C)C)cc2)c2ccccc2OC)cc1OC (stereo not drawn)	TGFb inhibitor inconclusive, GLP1R inv ag inconclusive
COc1ccc2sc(N(CCCN(C)C)C(=O)c3ccc(S(=O)(=O)N4CCCc5ccccc54)cc3)nc2c1	HepG2 viability 11.2µM, TGFb inhibitor 22.4µM, GLP1R inv ag inconclusive, ATXN2 expr inh inconclusive (no result: ATXN viability)
O=[N+]([O-])c1ccc2c(c1)C(N1CCOCC1)/C(=C/COc1ccc3ccccc3c1Br)O2 (stereo not drawn)	GLP1R inv ag 2.82µM
COc1cccc(CNC(=O)CN(c2ccc(C)cc2)S(=O)(=O)N(C)C)c1OC	none
CC(=NCCc1c(C)[nH]c2ccc(C)cc12)C1=C(O)CC(c2ccccc2)CC1=O (stereo not drawn)	GLP1R inv ag 3.55µM
CC[N+]1(C)CCC(O)(/C=C/c2ccccc2)C(C(=O)/C=C/c2ccccc2)C1 (stereo not drawn)	HepG2 viability 11µM, TGFb inhibitor 4µM, GLP1R inv ag 10µM, ATXN2 expr inh inconclusive (no result: ATXN viability)
CCc1ccc(NC(=O)Cn2cnc3sc(C)c(S(=O)(=O)N4CCN(c5ccccc5OC)CC4)c3c2=O)cc1	TGFb inhibitor inconclusive (no result: GLP-1R agonist)
Cc1ccc(-n2ncc3c(NC4CCCCCC4)ncnc32)cc1Cl	GLP1R inv ag inconclusive (no result: GLP-1R agonist)
Cc1ccc(NC(=O)c2ccc(Cl)c(S(=O)(=O)N3CCCCCC3)c2)nc1	GLP1R inv ag 7.1µM
CC(=O)c1ccc(-c2cc(C3C4C=CCC(C)C4C(=O)N3Cc3ccccc3)ccc2F)cc1 (stereo not drawn)	none (no result: GLP1R inv ag, GLP-1R agonist, ATXN2 expr inh, ATXN viability)
COc1ccc(/C=C\c2onc(C)c2S(=O)(=O)N2CCC(C(=O)Nc3ccccc3OC)CC2)cc1	TGFb inhibitor inconclusive (no result: GLP-1R agonist, ATXN2 expr inh, ATXN viability)
CC(=O)Nc1ccc(S(=O)(=O)NC2(C(F)(F)F)C(=O)Nc3c2c(=O)[nH]c(=O)n3Cc2cccnc2)cc1 (stereo not drawn)	HepG2 viability 2.8µM
CNc1ccc(C=C2C=CC=C2)cc1	none (no result: GLP1R inv ag, GLP-1R agonist, ATXN2 expr inh, ATXN viability)
COc1cccc(C(=O)NC(=S)Nc2ccccc2N2CCCCC2)c1	TGFb inhibitor inconclusive, GLP1R inv ag 5.6µM
Cc1cccc(C(=O)N(CCc2ccccc2)Cc2ccccc2)c1[N+](=O)[O-]	TGFb inhibitor inconclusive, GLP1R inv ag 3.2µM, ATXN2 expr inh inconclusive
Cc1c(C(=O)Nc2ccncc2)sc2nc(-c3ccccc3)cn12	TGFb inhibitor inconclusive, GLP1R inv ag inconclusive
C=CCc1cccc(/C=N/NC(=O)CCC(=O)Nc2ccc(C)cc2)c1O	GLP1R inv ag inconclusive, ATXN2 expr inh 14µM
Cc1nc(N2CCN(c3ccccn3)CC2)c2c(C)c(C(=O)Nc3c(C)cc(Br)cc3C)sc2n1	GLP1R inv ag 2µM
CCNC(=O)c1c(NC(=O)c2nc(S(=O)(=O)CC)ncc2Cl)sc2c1CCCC2	HepG2 viability 3.98µM, TGFb inhibitor 1.41µM (no result: GLP-1R agonist, ATXN2 expr inh, ATXN viability)
C[N+]12CCCC[C@@H]1CCC(=C(c1cccs1)c1cccs1)C2 (stereo partly drawn)	none (no result: HepG2 viability, TGFb inhibitor, GLP1R inv ag, ATXN2 expr inh, ATXN viability)
Cc1ccc(C)c(Nc2nnc(-c3ccc(C)c(S(=O)(=O)N4CCN(C)CC4)c3)c3ccccc23)c1	none (no result: GLP-1R agonist)
